Data taken from article PMC4552634, “A New Set of Chemical Starting Points with Plasmodium falciparum Transmission-Blocking Potential for Antimalarial Drug Discovery” (PLoS ONE, 2015).
Hit rate of the full screen: of about 13,000 compounds, about 3,200 (25%) showed an effect of 50% or more. Some of the results follow.

System: P. falciparum stage V gametocytes
Parameters: BacTiter-Glo ATP luminescence viability of purified stage V gametocytes in 384-well plates, per cent inhibition versus DMSO
Conditions: 48 h, 5 µM; inhibitor

| SMILES | % Inhibition [%] |
| --- | --- |
| Cc1cc(N2CCCCC2)nc2ccc(NC(=O)c3cncc(Br)c3)cc12 [TCMDC-124421] | 17.06 |
| CCc1c[nH]c2c(N3CCCC3=O)cc(C(=O)N[C@@H](Cc3ccccc3)[C@H](O)CNC(C)(C)CCCC(C)C)cc12 [TCMDC-135025] | 68.24 |
| CC(C)c1cc2c(ccc3nc(N)nc(N)c32)o1 [TCMDC-131930] | 25.15 |
| CCCCNC(=O)[C@H](Cc1ccccc1)NC(=O)c1ccc(O)c(-c2ccc(Cl)c(Cl)c2)c1 [TCMDC-140840] | 16.49 |
| COc1ccc2nc3cc(Cl)ccc3c(NCCN3CCN(C)CC3)c2c1 [TCMDC-137476] | 105 |
| N#Cc1cccc(C(=O)Nc2ccc(-c3nc4ccccc4[nH]3)cc2)c1 [TCMDC-124812] | 70.91 |
| C(=NNc1cc(-c2ccccc2)nc2ccccc12)c1cccnc1 [TCMDC-142052] | -23.81 |
| O=C(c1ccc(-c2ccc(-c3nc4cc(C(F)(F)F)ccc4[nH]3)s2)cc1)N1CCCCC1CN1CCC(O)C1 (stereo not drawn) [TCMDC-132342] | -28.43 |
| Nc1ccncc1C(=O)NCCCCN1CCN(c2nsc3ccccc23)CC1 [TCMDC-137310] | 70.91 |
| Cn1nc(C(F)(F)F)c(-c2ccc(F)cc2)c1NC(=O)Nc1ccc(F)cc1 [TCMDC-124506] | 65.51 |
| Cc1cccc2nc(-c3cccc(-c4cccc(NC(=O)NC5CC5c5ccccc5)c4)c3)[nH]c12 (centres unmarked) [TCMDC-133254] | -21.78 |
| NC1CCN(CCNCc2cccc(-c3ccc(-c4nc5ccc(C(F)(F)F)cc5[nH]4)cc3)c2)C1 (stereo not drawn) [TCMDC-133841] | 98.1 |
| O=C(Nc1cccc(-c2ccc(-c3nc4ccccc4[nH]3)cc2)c1)c1ccncc1 [TCMDC-136962] | -14.71 |
| O=C(NCCCN1CCC(N2CCCCC2)CC1)c1ccc(N2CCOc3ccccc32)s1 [TCMDC-125271] | 84.69 |
| COc1ccc(NC(=O)[C@H](CC(C)C)Nc2cc(C)nc(NCCc3ccccc3OC)n2)cc1 [TCMDC-134805] | -9.787 |
| c1ccc(C(OCCC2CCN(Cc3cccnc3)CC2)c2ccccc2)cc1 [TCMDC-136045] | 0.3767 |
| O=C(Nc1ccc(Cl)c(-c2nc3ccccc3[nH]2)c1)c1ccc(-c2ccc(Cl)cc2)o1 [TCMDC-125599] | -11.96 |
| Cc1ccc(NC(=O)c2ccc3ncccc3c2)cc1OC1CCN(CCC(C)C)CC1 [TCMDC-133975] | 32.86 |
| OCC1CCN(Cc2ccc(-c3cccc(-c4nc5ccc(C(F)(F)F)cc5[nH]4)c3)cc2)CC1 [TCMDC-133130] | -16.83 |
| CN(c1cc(NC(=O)c2ccc(F)cc2)ccn1)C1CCN(Cc2cccc(O)c2)CC1 [TCMDC-134966] | -19 |
| Nc1nc(N)c2cc(Cc3ccc([N+](=O)[O-])cc3)cnc2n1 [TCMDC-137920] | -6.074 |
| CCC(NC[C@@H](O)[C@H](Cc1ccccc1)NC(=O)c1cc(C2CCCC2)cc(N2CCCC2=O)c1)c1cccc(Cl)c1 (some centres unmarked) [TCMDC-135265] | 4.239 |
| O=C1c2ccccc2CCC1CCN1CC=C(c2c[nH]c3ccccc23)CC1 (centres unmarked) [TCMDC-140685] | -66.61 |
| CCN(CC)CCNC(=O)c1ccc(Nc2ncc([N+](=O)[O-])c(Nc3ccccc3OC)n2)cc1 [TCMDC-138727] | 73.19 |
| CO/N=C(\C)c1ccc2c(c1)CCN(CCC1CCC(NC(=O)c3cccc(-c4noc(C)n4)c3)CC1)CC2 (stereo not drawn) [TCMDC-139923] | 19.53 |
| CCN(CC)C(=O)C1CCN(C(C(=O)N2CCN(CC(=O)N3CCCC3)CC2)c2cc3ccccc3o2)CC1 (stereo not drawn) [TCMDC-141126] | -9.75 |

| SMILES | % Inhibition [%] |
| --- | --- |
| COc1cc(Nc2ncc3c(C)nc(-c4cccc(Nc5ccc(CN6CCS(=O)(=O)CC6)cc5)c4)n3n2)cc(OC)c1OC [TCMDC-136003] | 62.52 |
| Cc1ccc(CNC(=O)[C@H](Cc2ccccc2)Nc2cc(C)nc(NCCc3ccc(F)cc3)n2)cc1 [TCMDC-134788] | 66.59 |
| Cc1cccc2nc(-c3ccc(-c4cccc(NC(=O)NCc5cccc(F)c5)c4)s3)[nH]c12 [TCMDC-133285] | -13.08 |
| O=C1COc2ccccc2N1C/C=C(\CN1CCC(c2ccccc2)CC1)c1cc(Cl)cc(Cl)c1 [TCMDC-134528] | -40.54 |
| c1ccc2c(NCCc3c[nH]cn3)c3ccccc3nc2c1 [TCMDC-124424] | 5.484 |
| CC(=O)Nc1ccc(OCCN(CC(C)C)c2ccc(C(F)(F)F)c(C#N)c2)c(Cl)c1 [TCMDC-132793] | 18.14 |
| Cc1cc(NC(=O)Nc2ccc3nc(C)oc3c2)c2cc(Cl)ccc2n1 [TCMDC-140076] | 38.43 |
| CC(Cc1ccc(NC(=O)c2ccc(NCCc3ccccc3)cc2)cc1)NCCc1cccc(Cl)c1 (centres unmarked) [TCMDC-139832] | 47.1 |
| CCOC(=O)c1cnc2cc(N3CCCC3)c(Cl)cc2c1OCC [TCMDC-131990] | 37.97 |
| CN1CCC(Oc2ccc(CN3CC[C@H](NC(=O)c4ccc(Cl)c(Cl)c4)C3)cc2Cl)C1 (stereo partly drawn) [TCMDC-140276] | 27.21 |
| CN(C)CC1CCCN1Cc1ccccc1-c1cnn(C)c(=O)c1Oc1ccc(F)cc1 (stereo not drawn) [TCMDC-135098] | 10.73 |
| COc1cccc(Nc2c(C(N)=O)cnc3ccc(-c4ccc([S+](C)[O-])cc4)cc23)c1 (centres unmarked) [TCMDC-135184] | 93.94 |
| Cc1ccc(CN2CCN(c3cc4c(cc3Cl)CCN4C(=O)Cc3ccc(Cl)c(NC(=O)Nc4cccc(C#N)c4)c3)CC2)cc1 [TCMDC-139471] | 12.97 |
| NC1=NC2(CCCC2)C(c2ccc(Cl)c(Cl)c2)C(N)=N1 (centres unmarked) [TCMDC-137490] | 18.93 |
| CNc1ccc(CNCc2cccc(-c3ccc(-c4nc5cccc(C)c5[nH]4)s3)c2)cc1.O=C(O)C(F)(F)F [TCMDC-132983] | 78.71 |
| c1ccc2sc(-c3csc(Nc4ccncc4)n3)nc2c1 [TCMDC-135159] | -15.83 |
| COc1cccc(O)c1CN1CCC2(CCCN(Cc3ccc(F)cc3)C2)C1 (centres unmarked) [TCMDC-124635] | -20.8 |
| CCCCCn1c(Sc2ccc(C#N)c([N+](=O)[O-])c2)nnc1-c1ccc(Cl)cc1 [TCMDC-135598] | 19.94 |
| C=CCOc1ccc2ccccc2c1CNCCCCCCNCc1c(OCC=C)ccc2ccccc12 [TCMDC-137340] | 119.9 |
| NC(=O)c1cccc(Nc2nccc(Nc3ccc(Oc4c(Cl)cccc4Cl)c(Cl)c3)n2)c1 [TCMDC-138594] | -30.34 |
| O=C(Nc1ccc(-c2cccc(-c3nc4ccc(C(F)(F)F)cc4[nH]3)c2)cc1)Nc1ccc(F)c(F)c1F [TCMDC-133228] | -36.32 |
| CC(C)CN1CCC(N(C)c2cc(NC(=O)c3cccc(F)c3)ccn2)CC1 [TCMDC-135022] | -32.51 |
| Cc1cc(N)nc2ccc(-c3cccc(CN)c3)cc12 [TCMDC-137784] | 92.85 |
| Cn1ncc2ccc(Nc3nccc(-c4ccc5c(c4)c(N)nn5C)n3)cc21 [TCMDC-137049] | 80.69 |
| Cc1cc(Nc2ccncc2)n2nc(C)c(-c3ccccc3Cl)c2n1 [TCMDC-124918] | 99.62 |
| CN1CCN(CC(=O)Nc2ccc(-c3ccc(-c4nc5ccccc5[nH]4)cc3)cc2)CC1 [TCMDC-136979] | -9.366 |

| SMILES | % Inhibition [%] |
| --- | --- |
| O=C(/C=C/c1ccc(Cl)c(Cl)c1)NCCCCCCN1CCN(C(=O)Nc2ccc(Cl)c(C(F)(F)F)c2)CC1 [TCMDC-135836] | -47.93 |
| Cc1cccc2nc(-c3cccc(-c4ccc(C(=O)NCc5nccn5C)cc4)c3)[nH]c12 [TCMDC-132356] | 7.308 |
| CC1CCCCN1CCCNC(=O)c1cccc(-c2cc3cc(Cl)c(Cl)cc3[nH]2)c1 (stereo not drawn) [TCMDC-141291] | -28.41 |
| COCCNCc1cccc(-c2cc3nccc(Nc4ccc(Oc5ccccc5)cc4)c3cc2Cl)c1 [TCMDC-138461] | 14.84 |
| Cc1cc(C)c(C)c(OCCCON2C(N)=NC(N)=NC2(C)C)c1C [TCMDC-131791] | -4.975 |
| COc1ccccc1CCNc1nc(C)cc(N[C@@H](Cc2ccccc2)C(=O)NCCc2ccccc2)n1 [TCMDC-134803] | 83.15 |
| Nc1ncc(-c2ccsc2)c2ccc(-c3cc(NCc4ccccc4)ncn3)cc12 [TCMDC-135660] | 18.52 |
| CN1CCN(Cc2cccc(-c3ccc4c(Nc5ccc(F)cc5Cl)ccnc4c3)c2)CC1 [TCMDC-138417] | 75.62 |
| COc1ccc(NC(=O)c2ccc(NC(=O)c3ccc(Cl)cc3)cc2)cc1N1CCN(C)CC1 [TCMDC-138188] | 5.64 |
| NCc1cccc(-c2cccc(CNC3CCN(Cc4ccccc4)CC3)c2)c1 [TCMDC-140477] | 86.14 |
| O=C(Nc1ccc(OC2CCN(Cc3ccccc3)C2)c(Cl)c1)c1ccco1 (stereo not drawn) [TCMDC-133971] | 37.01 |
| S=C(NN=Cc1ccccn1)NC1CC2C=CC1C2 (centres unmarked) [TCMDC-125752] | 132.2 |
| CC(=O)C1(c2ccccc2)CCN(CCC2(c3ccc(Cl)c(Cl)c3)CN(C(=O)Nc3cc(F)cc(F)c3)CCO2)CC1 (stereo not drawn) [TCMDC-135332] | -16.09 |
| CC1(C)N=C(N)N=C(N)N1OCCCNC(=O)c1ccc(C(=O)NCCCON2C(N)=NC(N)=NC2(C)C)cc1 [TCMDC-131677] | 3.216 |
| CCN(C)CCCn1c(N(C)C)nc2cc(-n3cnc4cc(-c5ccc(Cl)cc5)sc4c3=O)ccc21 [TCMDC-138926] | -50.75 |
| O=C(/C=C/c1ccc(Cl)c(Cl)c1)NC1CCN(CCNC(=O)c2cccc(Cl)c2)CC1 [TCMDC-141950] | -32.49 |
| COc1ccc(Nc2ncc3c(-c4cccc(NC(=O)Cc5ccc(O)cc5)c4)c[nH]c3n2)cc1OC [TCMDC-135248] | -43.02 |
| CN1CCC(c2csc3ccc(NC(=O)Nc4ccc(-c5ccncc5)c5ccccc45)cc23)CC1 [TCMDC-139229] | 21.21 |
| O=C(NCCCCN1CCN(c2cccc3c2OCCO3)CC1)c1ccc(NC(=O)c2cc(Cl)cc(Cl)c2)cc1 [TCMDC-138222] | -31.39 |
| Cc1cccc2[nH]c(-c3cccc(-c4ccc(NC(=O)c5cnn6cccnc56)cc4)c3)nc12 [TCMDC-136868] | -35.86 |
| Cn1c(=O)c2nc(-c3ccc(Cl)cc3)nnc2n(CCCC#N)c1=O [TCMDC-138537] | 18.59 |
| CC(Cc1ccc(CSC(C)C)cc1)NCC(O)c1cccc(Cl)c1 (centres unmarked) [TCMDC-131525] | 23.17 |
| Cc1ccc(C(=O)Nc2cc(C(F)(F)F)cc(C(F)(F)F)c2)cc1[N+](=O)[O-] [TCMDC-125645] | -10.1 |
| Nc1c2ccccc2nc2cc([N+](=O)[O-])ccc12 [TCMDC-132031] | 75.87 |
| CCc1c[nH]c2c(N3CCCC3=O)cc(C(=O)N[C@@H](Cc3ccccc3)[C@H](O)CNC(C)(C)c3cccc(C(F)(F)F)c3)cc12 [TCMDC-134402] | 2.989 |
